Source: PubChem BioAssay (NCI)
The panel holds about 83,000 compounds, 20% with a hit somewhere; the sample as a whole holds those more often.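 The test compound was applied at a single concentration to cells in 96-well plates for 48 hours, and percent growth was recorded.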 A number with no mark means an inactive call. Calls of active or inactive are those of the source. The calls were made as follows: active = growth percent below 10; inactive = the rest.

Columns and labels:
Test in all cases: NCI-60 one-dose screen, 48 h (100 = growth as untreated, 0 = no growth, -100 = all killed)
Conditions in all cases: 10 µM unless noted
NCI-H23 lung = system: NCI-H23 lung
NCI-H226 lung = system: NCI-H226 lung
NCI-H322M lung = system: NCI-H322M lung
HOP-62 NSCLC = system: HOP-62 NSCLC
NCI-H460 lung = system: NCI-H460 lung
HOP-92 NSCLC = system: HOP-92 NSCLC
NCI-H522 lung = system: NCI-H522 lung
A549/ATCC NSCLC = system: A549/ATCC NSCLC
786-0 renal = system: 786-0 renal
COLO 205 colon = system: COLO 205 colon
DU-145 prostate = system: DU-145 prostate
K-562 leukemia = system: K-562 leukemia
MALME-3M melanoma = system: MALME-3M melanoma
MDA-MB-231 breast = system: MDA-MB-231 breast
RXF 393 renal = system: RXF 393 renal
SF-268 CNS = system: SF-268 CNS
SF-295 CNS = system: SF-295 CNS
SF-539 CNS = system: SF-539 CNS
UACC-257 melanoma = system: UACC-257 melanoma
M14 melanoma = system: M14 melanoma

Compound | growth (NCI-H23 lung) [%] | growth (NCI-H226 lung) [%] | growth (NCI-H322M lung) [%] | growth (HOP-62 NSCLC) [%] | growth (NCI-H460 lung) | growth (HOP-92 NSCLC) | growth (NCI-H522 lung) | growth (A549/ATCC NSCLC) [%] | growth (786-0 renal) [%] | growth (COLO 205 colon) [%] | growth (DU-145 prostate) [%] | growth (K-562 leukemia) | growth (MALME-3M melanoma) | growth (MDA-MB-231 breast) [%] | growth (RXF 393 renal) | growth (SF-268 CNS) [%] | growth (SF-295 CNS) [%] | growth (SF-539 CNS) [%] | growth (UACC-257 melanoma) [%] | growth (M14 melanoma) [%]
CC(=O)c1ccc(C)cc1 | 104 | 102 | 90 | 107 | 106% | 88.3% | 103% | 114 | 120 | 116 | 114 | 114% | 90.8% | 114 | 97.6% | 107 | 109 | 114 | 92 | 107
CC(=O)CSc1ncnc2nc[nH]c12 | 106 | 92.1 | 115 | 84.8 | 98.4% | 69.6% | 72.8% | 87.3 | 91.7 | 97.6 | 94.3 | 82.9% | 93.4% | 87.5 | 89.9% | 105 | 99.7 | 94.8 | 78.3 | 59.2
C=CCN1CCCC1=O | 106 | 102 | 89.3 | 106 | 105% | 99.6% | 101% | 112 | 105 | 95.4 | 114 | 86.7% | 96.9% | 94.7 | 128% | 108 | 98.3 | 93 | 119 | 98.8
CCOC(=O)C1(N)CCCCC1 | 96.8 | 98.6 | 107 | 102 | 112% | 102% | 96.8% | 100 | 101 | 110 | 112 | 116% | 100% | 102 | 121% | 102 | 95.4 | 96.9 | 107 | 93.8
CCOC(=O)CNC | 101 | 98.8 | 96.9 | 106 | 106% | 91.1% | 123% | 87.8 | 101 | 116 | 116 | 96.8% | 114% | 97.8 | 108% | 115 | 96.7 | 99.7 | 81.7 | 104
O=C(O)CSCC(=O)Nc1cc(C(F)(F)F)ccc1Cl | 111 | 109 | 103 | 105 | 134% | 104% | 99.9% | 106 | 107 | 121 | 128 | 102% | 105% | 112 | 128% | 94.5 | 103 | 101 | 103 | 103
COC1=C(OC)C(=O)C(SC/C=C(\C)CCCC(C)CCCC(C)CCCC(C)C)=CC1=O (stereo not given) | 14 | 40.9 | 67.4 | 38.3 | 2.16% (active) | -13.1% (active) | -6.14% (active) | 17.8 | 66 | 94.4 | 32 | 8.26% (active) | 5.25% (active) | 15.5 | -0.159% (active) | 28.7 | 16.5 | 16.9 | 13.6 | 26.9
COC(=O)Cc1cc(COC(C)=O)ccc1C | 104 | 107 | 110 | 110 | 109% | 79% | 99.2% | 99.1 | 100 | 120 | 116 | 108% | 110% | 125 | 107% | 113 | 121 | 111 | 108 | 106
